# Experimental data reported in the supplement of paper PMC6607015.
# Counter-ions that a name gives are not always drawn.
# System: A431
# Test: whole-cell filipin (free cholesterol) integrated intensity, Z-score; higher = more cholesterol staining
# Conditions: compound concentration in added solution (µM; 5 µl added to 20 µl cells): 10; 18 h
# Method in brief: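 After 18 h on 5 µl of 10 µM compound solution in duplicate 384-well imaging plates, HeLa MZ or A431 cells, seeded at 3,500 per well in 20 µl, were fixed with 4% PFA. They were then labelled with 6C4 anti-LBPA antibody, filipin, propidium iodide and CellTracker green, and four 20× fields were recorded per well. Integrated LBPA or filipin intensity per cell, whole-cell or within LBPA endosomes, came from MetaXpress segmentation and was normalised to Z-scores in AcuityXpress.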
row,Compound,whole-cell filipin (z-score)
1,c1ccc2c(c1)CCCc1cc(NCCN3CCOCC3)nnc1-2,-0.665
2,CC(C)OC(=O)C(C)(C)Oc1ccc(C(=O)c2ccc(Cl)cc2)cc1 [Fenofibrate],-0.324
3,CC(=O)N(CC(C)C(=O)O)c1c(I)cc(I)c(N)c1I (centres undefined) [Iocetamic acid],-0.0512
4,CC(CN(C)C)CN1c2ccccc2Sc2ccccc21 (centres undefined) [Trimeprazine tartrate],1.36
5,CCOC(=O)[N-]c1c[n+](N2CCOCC2)no1 [Molsidomine],-0.59
6,CCN(CC)CCNc1ccc(CO)c2sc3ccccc3c(=O)c12 [Hycanthone],2.31
7,CCn1cc(C(=O)O)c(=O)c2cnc(N3CCNCC3)nc21 [Pipemidic acid],-0.242
8,Nc1cc(N2CCCCC2)nc(N)[n+]1[O-] [Minoxidil],-0.274
9,COc1cc2ncnc(Nc3ccc(F)c(Cl)c3)c2cc1OCCCN1CCOCC1 [Gefitinib],0.816
10,O=c1[nH]cc(F)c(=O)[nH]1 [5-fluorouracil],0.716
11,CS(=O)(=O)c1ccc([C@@H](O)[C@@H](CF)NC(=O)C(Cl)Cl)cc1 [Florfenicol],-0.505
12,COc1cc(C)c(/C=C/C(C)=C/C=C/C(C)=C/C(=O)O)c(C)c1C [Acitretin],0.514
13,Cc1cc(C(=O)NNCc2ccccc2)no1 [Isocarboxazid],-0.396
14,CO[C@H]1/C=C/O[C@@]2(C)Oc3c(C)c(O)c4c(O)c(c(/C=N/N5CCN(C6CCCC6)CC5)c(O)c4c3C2=O)NC(=O)/C(C)=C\C=C\[C@H](C)[C@H](O)[C@@H](C)[C@@H](O)[C@@H](C)[C@H](OC(C)=O)[C@@H]1C [Rifapentine],-0.546
